The list is not random: actives were taken first. Their share in the collection is about 0.84%.
LRH-1 inv ag: NR5A2 inverse agonism in reporter assay; O00482; HEK293T StAR-luciferase reporter, LRH-1 transfected, 24 h; inhibition, % at 3.6 µM; 360,000 compounds, 0.13% hits;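 active = inhibition above the mean inhibition of all tested compounds plus 3 SD, cut at about 73% in these data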;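 also: 0% = DMSO wells and 100% = reporter-only cells lacking LRH-1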
NCOA1 inh: inhibitors of human steroid receptor coactivator 1 (SRC1). Q15788. HEK293 GAL4-SRC1 luciferase reporter, luminescence. inhibition, % at 3.6 µM. 360,000 compounds, 0.12% hits. AID 588354;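 active = inhibition above the campaign mean plus 3 SD, with each screening campaign given its own cutoff, cut at about 60% in these data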;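 also: 0% = DMSO treated cells and 100% = gossypol at 36 µM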
Target sequence (Q15788 whole entry, looked up, the tested form may be a part): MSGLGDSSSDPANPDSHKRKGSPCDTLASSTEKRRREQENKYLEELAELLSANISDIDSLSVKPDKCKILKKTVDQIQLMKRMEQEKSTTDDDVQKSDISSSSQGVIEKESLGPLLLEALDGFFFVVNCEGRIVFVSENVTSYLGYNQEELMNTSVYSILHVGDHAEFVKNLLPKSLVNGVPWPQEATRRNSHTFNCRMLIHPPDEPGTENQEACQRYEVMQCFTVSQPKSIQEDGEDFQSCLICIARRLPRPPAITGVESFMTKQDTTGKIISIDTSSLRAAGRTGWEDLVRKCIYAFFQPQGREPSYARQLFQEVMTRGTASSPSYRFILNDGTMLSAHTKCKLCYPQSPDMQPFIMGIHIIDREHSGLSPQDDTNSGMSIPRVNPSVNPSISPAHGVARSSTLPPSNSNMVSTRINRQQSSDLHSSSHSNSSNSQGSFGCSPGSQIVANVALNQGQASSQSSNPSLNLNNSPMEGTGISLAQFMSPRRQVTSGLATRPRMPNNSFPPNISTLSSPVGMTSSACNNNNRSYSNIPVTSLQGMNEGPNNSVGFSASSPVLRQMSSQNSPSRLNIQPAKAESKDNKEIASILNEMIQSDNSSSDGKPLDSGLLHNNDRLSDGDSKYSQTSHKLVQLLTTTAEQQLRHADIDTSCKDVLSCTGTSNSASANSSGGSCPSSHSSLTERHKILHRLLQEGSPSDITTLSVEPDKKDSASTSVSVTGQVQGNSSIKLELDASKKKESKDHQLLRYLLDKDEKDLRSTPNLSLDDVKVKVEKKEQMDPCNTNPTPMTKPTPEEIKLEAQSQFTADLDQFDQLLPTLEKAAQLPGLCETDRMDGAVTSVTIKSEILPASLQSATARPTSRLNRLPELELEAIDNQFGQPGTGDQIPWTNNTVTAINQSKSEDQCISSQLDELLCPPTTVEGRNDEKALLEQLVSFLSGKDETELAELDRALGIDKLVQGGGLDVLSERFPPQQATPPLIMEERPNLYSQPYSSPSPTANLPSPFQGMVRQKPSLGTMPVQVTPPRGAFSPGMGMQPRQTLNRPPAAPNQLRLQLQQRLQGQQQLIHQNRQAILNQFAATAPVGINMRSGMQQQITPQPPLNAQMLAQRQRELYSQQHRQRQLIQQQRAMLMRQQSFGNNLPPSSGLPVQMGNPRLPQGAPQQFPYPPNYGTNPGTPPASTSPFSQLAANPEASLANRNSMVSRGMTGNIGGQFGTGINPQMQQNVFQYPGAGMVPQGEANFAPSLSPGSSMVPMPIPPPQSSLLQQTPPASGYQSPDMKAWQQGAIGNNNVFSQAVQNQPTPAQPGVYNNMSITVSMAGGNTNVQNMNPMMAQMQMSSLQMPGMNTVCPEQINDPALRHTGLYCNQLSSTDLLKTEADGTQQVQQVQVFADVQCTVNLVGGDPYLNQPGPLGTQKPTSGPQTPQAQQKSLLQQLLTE
SRC3 inh: inhibits human SRC3 coactivator; Q9Y6Q9; HEK293 GAL4-SRC3 luciferase reporter, luminescence; inhibition, % at 3.6 µM; 360,000 compounds, 0.17% hits; AID 588352;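 active = inhibition above a per-campaign cutoff, the mean of all compounds plus 3 SD, cut at about 60% in these data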;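 also: 0% = DMSO-treated cells and 100% = gossypol-treated cells at 36 µM; higher means less SRC3-driven luciferase light from the GAL4 reporter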
NR2F2 inh: blocks human COUP-TFII nuclear receptor; P24468; HEK293T NGFI-A luciferase reporter, luminescence; inhibition, % at 8.6 µM; 370,000 compounds, 0.7% hits;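 active = inhibition above a per-plate cutoff, mean inhibition of test wells between control levels plus 3 SD, cut at about 38% in these data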;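 also: cells cotransfected with COUP-TFII expression vector driving the NGFI-A reporter; 0% = median of COUP-TF2 test wells and 100% = reporter-only cells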
SRC2 inh: human SRC2 (NCOA2) inhibition | Q15596 | HEK293 GAL4-SRC2 luciferase reporter, luminescence | inhibition, % at 9 µM | 370,000 compounds, 0.17% hits;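 active = inhibition above the mean inhibition of all tested compounds plus 3 SD, set per campaign, cut at about 52% in these data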;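 also: 0% = DMSO treated cells and 100% = cells given Gossypol at 36 µM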
Numbers without * were called inactive; i = inactive; · = no result shown.

SMILES	LRH-1 inv ag	NCOA1 inh	SRC3 inh	NR2F2 inh	SRC2 inh
Cc1cc(F)ccc1C(O)c1ncc(-c2cccc(F)c2)[nH]1 (centres undefined)	-19	-10	3	-9	-15
COc1ccc(C2Nc3ccccc3C(=O)N2Cc2ccccc2)cc1COc1ccc(NC(C)=O)cc1 (centres undefined)	·	·	·	4	·
COc1cccc(CNC(=O)[C@H]2CCCN2C(=O)[C@H]2CCCN2C(=O)c2ccc(F)cc2F)c1	·	·	·	-7	7
CCOC(=O)N/N=C/c1c(C)nn(-c2ccccc2Cl)c1Cl	-60	-85	-43	-45	-100
COc1ccc(-c2[nH]ncc2-c2ccc3c(c2)OCCO3)c(O)c1	39	67*	65*	23	49
NC(=S)NN=Cc1nccc2c(C(F)(F)C(F)(F)C(F)(F)F)cccc12	97*	92*	93*	28	47
CCC(=O)N(C1=C(NC(C)C)C(=O)c2ccccc2C1=O)C(C)C	12	8	4	3	-7
Cc1cc(Nc2cccc(C(F)(F)F)c2)cc(=O)n1-c1cccc(C(F)(F)F)c1	·	·	·	11	12
COC1C(CO)OC(n2c3c(Cl)cccc3c3c4c(c5c6cccc(Cl)c6[nH]c5c32)C(=O)NC4=O)C(O)C1O (centres undefined)	29	70*	64*	3	-23
COc1ccccc1C(=O)N(CCC1CCCN1C)c1nc2ccccc2s1 (centres undefined)	52	54	63*	58*	40
O=C(Cc1ccc(Cl)cc1)c1c[nH]c(C(=O)NCc2cccnc2)c1	38	-11	49	23	88*
CCc1ccc(-c2nc(CS(=O)CC(=O)NCc3ccco3)c(C)o2)cc1 (centres undefined)	41	21	33	32	54*
COC1=C(C)C(=O)C2=C(C1=O)C1C3CC4=C(C(=O)C(OC)=C(C)C4=O)C(CNC(=O)C(C)=O)N3C(C#N)C(C2)N1C (centres undefined)	96*	84*	85*	52*	63*
COc1ccc(-n2ncc3c(N4CCCCC4)ncnc32)cc1	60	64*	67*	·	·
CCN(C(=O)CN1C(=O)S/C(=C\c2ccc(F)cc2)C1=O)C1CCS(=O)(=O)C1 (centres undefined)	-11	-90	-13	2	8
COC(=O)c1cc(C)nc2c1C(=O)C(=O)C=C2N1CCOCC1	22	62*	71*	42*	57*
COc1ccccc1-n1cc([C@@H]2C[C@H]3CN(c4ccccc4)C(=O)[C@]34CCCN24)cn1	53	55	64*	7	-32
Cc1cccc(N(Cc2ccccc2)C(=O)CCl)c1	33	2	26	10	60*
COC(=O)c1cc2c(c3c4cc(C)ccc4n(S(=O)(=O)c4ccc(OC)cc4)c13)C(=O)N(Cc1ccc(C(F)(F)F)cc1)C2	·	·	·	-4	-15
COc1ccccc1-c1ccc2c(c1)[C@@H]1C[C@H]3[C@@H](CN1CC2)[C@H](C)ON3C	·	·	·	-10	-28
CC(C)(C)OC(=O)NCCCC[C@H](NC(=O)c1nc[nH]c1C(=O)NCc1ccc(CNC(=O)OC(C)(C)C)cc1)C(=O)OC(C)(C)C	9	-5	-2	7	-1
Cn1nc(C(=O)NCc2ccccc2Cl)c2c1-c1ccccc1S(=O)(=O)C2	8	-4	-6	-11	8
COc1ccccc1-c1cccc2c3c([nH]c12)[C@@H]1C[C@H]2[C@@H](C(=O)N1CC3)[C@H](C)ON2C	·	·	·	2	-19
CCCCCCCCCCCCCCCC[n+]1ccc(/C=N/O)cc1	-2	-8	17	38*	-17
CCOc1ccccc1O[C@H](c1ccccc1)[C@H]1CNCCO1	53	70*	57	-8	15
SMILES	LRH-1 inv ag	NCOA1 inh	SRC3 inh	NR2F2 inh	SRC2 inh
COc1ccc(/C=C2\COc3ccccc3C2=O)cc1OC	-12	-14	12	-13	-10
COC(=O)c1cc2c(c3c4cc(F)ccc4n(C(=O)c4ccccc4)c13)C(=O)N(C1CCCCC1)C2	·	·	·	-12	-5
CCc1nc2c(OCC(=O)N3CCOCC3)cccn2c1N(C)C(=O)COc1ccccc1	-9	-4	11	-2	-4
COc1ccc(C(=O)Nc2ccc(-c3ccc(C)o3)cc2)cc1S(=O)(=O)N1CCOCC1	24	25	22	75*	16
Cc1ccc(NC(=O)Cn2cccc2C2=NC(c3ccccc3)CO2)cc1C (centres undefined)	-16	10	-3	-1	100*
CC(C)(C)OC(=O)NCCCCCNC(=O)c1nc[nH]c1C(=O)NCc1ccc(CNC(=O)OC(C)(C)C)cc1	20	13	23	72*	23
CC(C)CCCCCCCCCCCCC(=O)NCC(=O)NC1C(O)C(O)C(Nc2ncnc3nc[nH]c23)OC1C(O)CO (centres undefined)	99*	95*	93*	·	·
Cn1nccc1-c1ccc(C(=O)NCc2ccco2)c2occc12	-32	-43	-35	-46	-25
CC(C)CC(=NNC(=O)c1ccncc1)c1cc(Cl)ccc1O	45	53	71*	4	-5
COc1ccc(NC(=O)c2cc(-c3ccccc3Cl)on2)cc1OC	-10	-21	-28	0	-14
Cc1cc(C(=O)COc2cccnc2[N+](=O)[O-])c(C)n1-c1ccccc1	36	69*	66*	-13	49
O=C1Cc2c([nH]c3ccc([N+](=O)[O-])cc23)-c2ccccc2N1	7	-9	73*	38*	35
C=CCn1c(C)cc(C2=NNC(=Nc3ccc(C)cc3)SC2)c1C	-2	-3	17	-2	-12
O=C(Nc1cccc(S(=O)(=O)N2CCCCC2)c1)C1CCN(C(=O)c2ccc(Cl)cc2)CC1	17	-2	-4	15	-1
Cc1sc2ncnc(N3CCC(C(=O)Nc4ccc(Cl)c(Cl)c4)CC3)c2c1C	-1	5	-11	0	-5
Cc1ccc(/C=C2/SC(=S)N(CCCC(=O)Nc3cc([N+](=O)[O-])ccc3O)C2=O)cc1	3	-28	14	24	55*
CC(O)CNc1ncnc2nc[nH]c12 (centres undefined)	-12	7	-22	1	-10
C[N+]1(CC2COC3(CCCCC3)O2)CCCC1 (centres undefined)	1	-1	9	-13	97*
CCCCCCCCCCCCCCCC[n+]1cccc(C(=O)N(CC)CC)c1	9	-4	-6	-18	1
Brc1ccc2c(c1)CN1CCCC1=N2	45	61*	39	11	-1
Cc1nn(C)c(C)c1CNC(=O)c1cnn2c1NC(c1ccccc1)CC2C(F)(F)F (centres undefined)	0	-20	16	-13	16
Cc1ccc(S(=O)(=O)Nc2c(C)nc3nc[nH]n3c2=O)c(C)c1	-11	6	6	15	4
Cc1nnc(SC(=O)N2c3ccccc3Sc3ccccc32)s1	31	17	65*	-6	60*
COc1ccc(-c2n(CC(=O)OC3CC(C)CCC3C(C)C)c3ccccc3[n+]2C)cc1 (centres undefined)	59	24	70*	-21	18
CN1CCN(c2nc(Nc3ccc(F)cc3)nc(Nc3ccc(F)cc3)n2)CC1	3	13	19	-8	-20
CC1CN(S(=O)(=O)c2ccc(C(=O)NCCCn3ccnc3)cc2)CC(C)O1 (centres undefined)	67	62*	54	8	47
